Shown are actives, neighbours in structure and some others; about 5.7% of the full set was active somewhere.
KB-3-1 tox: KB-3-1 parental cell cytotoxicity | KB-3-1 viability, CellTiter-Glo ATP luminescence, 72 h | hit rate 1.4% among 400,000 | Potency, µM (doses to about 46.1 µM), usual class: cytotoxic; note: nearly all actives have a fitted effect of over 60% in size
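Here the drug-naive KB-3-1 line serves as comparator for MDR sub-line selectivity; cells received compound titrations, 72 h at 37 °C, then CellTiter-Glo readout.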
KB-V1 MDR tox: kills drug-selected multidrug resistant KB-V1 cells | KB-V1 MDR cells viability, CellTiter-Glo, 72 h | Potency, µM (series often up to 46.1 µM), usual class: cytotoxic | hit rate 3.4% among 400,000 | AID 1347076; note: nearly all actives have a fitted effect of over 60% in size
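Cytotoxicity toward P-gp-expressing KB-V1 cells was determined as loss of CellTiter-Glo luminescence after 72 h at 37 degrees C. Compounds were tested in quantitative HTS format across a concentration range, with curves fitted to normalized data.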
HT1080NT lethal: kills 2HG-producing HT-1080-NT fibrosarcoma cells | hit rate 1.6% among 360,000 | HT-1080-NT fibrosarcoma viability, CellTiter-Glo ATP luminescence, 48 h | Potency, µM (top dose mostly 46.1 µM), without a hit: at the top dose activity, negative = less viability, most hits filed as cytotoxic | AID 686970;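 note: NT is the 2HG producing partner of a matched IDH1 knockdown line; 0% = DMSO-treated cells and -100% = media-only wells without cells; nearly all actives have a fitted effect of over 55% in size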
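750 cells/well, RPMI + 5% FBS; 2 h settle, compound pin-transfer, 48 h at 37 degrees C. CellTiter-Glo 10 min RT, luminescence. Normalized to DMSO and media-only wells.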
HT1080 IDH1KD tx: kills HT-1080 cells with IDH1 knockdown; hit rate 2% among 360,000; Potency, µM (highest dose often 46.1 µM), for inactives: at the highest dose activity, negative = toxicity, most hits filed as cytotoxic; HT-1080 IDH1 knockdown viability, ATP luminescence, 48 h; AID 686971;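 note: 0% = DMSO wells and -100% = cell-free medium wells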
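Viability of IDH1-knockdown HT-1080 fibrosarcoma cells was assessed by CellTiter-Glo after 48 h at 37 °C with titrated compound; concentration-effect curves were classified by fit quality and response size.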
* marks the source's active call; other numbers are inactive results; i = inactive; ? = inconclusive; . = no result given; ! = repeats disagree. Calls come from the whole dose curve; as a rule, active = well fitted curve in the direction sought with a large enough effect; inconclusive = small, poorly fitted or top-dose-only effect, or another doubt; inactive = no such curve, though single readings can be large; an effect the other way counts as inactive or inconclusive. Unless noted, % is set by controls: 0 for no effect and ±100 for the full control effect; potency is the fitted concentration of half-maximal effect.

SMILES | KB-3-1 tox | KB-V1 MDR tox | HT1080NT lethal | HT1080 IDH1KD tx
O=C(CSc1nc(-c2ccco2)cc(C(F)(F)F)n1)Nc1ccc2c(c1)OCO2 | ? | 18.4µM* | ? | ?
CCN(CC)c1ncnc2c1ncn2Cc1c(Cl)cccc1Cl | i | ? | -26.9% | ?
O=C(NC1CCCCC1)C(c1ccnc2ccccc12)n1c(=O)c(-c2cc3ccccc3[nH]2)nc2ccccc21 (stereo unspecified) | ? | i | ? | -25.1%
CCc1ccc(NC(=O)CN2C(=O)c3ccccc3Sc3ccc(C(=O)N4CCCC4)cc32)cc1 | i | i | . | .
COc1ccc(CCNC(=O)c2cccc3c2C(=O)N(C2CCCCC2)C3)cc1OC | i | 18.4µM* | -21.8% | -11.4%
NC1=C(Cl)C(=O)c2ccc(S(N)(=O)=O)cc2C1=O | ? | ? | 8.2µM* | 6.51µM*
CCOc1ccccc1-c1nc2c([nH]1)c(=O)n(C)c(=O)n2C | ? | 10.3µM* | 5.0% | 3.0%
CNCc1nc(-c2ccc[nH]2)c2cc(Cl)ccc2n1 | i | ? | . | .
Cc1ccc(Cc2cnc(NC(=O)CN3CCOCC3)s2)cc1Cl | i | ? | -10.4% | 0.0%
CC(C)[C@H](NS(=O)(=O)c1ccccc1)C(=O)Nc1ccccc1N1CCOCC1 | i | 8.2µM* | 2.1% | 3.4%
COc1ccccc1C(CC(=O)Nc1ccc(C)c(C)c1)c1ccc(OC(C)C)cc1 (stereo unspecified) | i | i | ? | ?
CCCCN(CCCC)C(=O)CSc1nnc2n(C)c(=O)c3c4c(sc3n12)CCCC4 | ? | 23.1µM* | -5.0% | -5.0%
Cc1ccccc1OCc1nnc(SCC(=O)NCc2ccccc2)n1C | i | i | 8.4% | -14.0%
COc1ccc2c(c1)c(/C=C/c1cc[n+](C)cc1)cn2C | 16.4µM* | ? | -0.5% | -2.6%
C/C(=N/NC(=O)C1CC1(c1ccccc1)c1ccccc1)c1ccco1 (stereo unspecified) | i | i | -3.4% | -1.1%
Cn1nnnc1Sc1ncnc2scc(-c3ccccc3C(F)(F)F)c12 | 16.4µM* | ? | . | .
COc1ccccc1OCC(=O)N(Cc1cccs1)C1CCS(=O)(=O)C1 (stereo unspecified) | i | i | . | .
O=C(COc1ccccc1)NNC(=O)COc1ccc([N+](=O)[O-])cc1 | i | i | 6.0% | -0.7%
Cc1cccc(C(=O)Nc2ccc(C(=O)/C=C/c3cccnc3)cc2)c1 | i | ? | ? | 18.4µM*
Cc1ccc(CNc2ncnc3cc(Cl)ccc23)o1 | ? | 20.6µM* | -4.8% | -3.2%
COc1ccc(/C=C2\SC(=S)N(CCCC(=O)N3CCOCC3)C2=O)cc1 | 23.1µM* | ? | -5.7% | -14.6%
COc1cc(C(=O)N2CCN(c3ccc(C)cc3C)CC2)cc(OC)c1OC | 2.31µM* | ? | 4.61µM* | 5.8µM*
Cc1ccc(NC(C(=O)c2ccccc2)c2ccccc2)cc1 (stereo unspecified) | ? | i | 23.1µM* | ?
O=C(CN(Cc1ccc(F)cc1)C(=O)c1ccco1)NCc1ccc(F)cc1 | i | ? | 0.3% | -2.2%
COc1ccc(/C=C/C(=O)Nc2cc(C(F)(F)F)ccc2Cl)cc1OC | i | 20.6µM* | 3.7% | 6.1%
SMILES | KB-3-1 tox | KB-V1 MDR tox | HT1080NT lethal | HT1080 IDH1KD tx
CCOc1ccccc1OCCCC(=O)N1CCN(S(=O)(=O)c2cccc(F)c2)CC1 | i | 6.51µM* | ? | 22.8%
Oc1ccccc1-c1cc(-c2ccccc2)n[nH]1 | i | i | 5.1% | 0.9%
O=C(c1cccs1)N(Cc1cc2ccccc2[nH]c1=O)c1ccccc1 | ? | 5.17µM* | 15.5% | -2.1%
CC(=O)c1ccccc1NC(=O)c1ccc2c(c1)NC(=O)C(C)S2 (stereo unspecified) | ? | ? | -29.5% | -8.2%
COc1ccc(-c2c(C#N)c(N)nc3c2CCc2ccccc2-3)cc1OC | 5.8µM* | 5.17µM* | ? | 20.6µM*
CN1CCN(CC(O)(c2ccc(Cl)cc2)c2ccc(Cl)cc2)CC1 | i | i | 18.4µM* | 20.6µM*
Clc1nssc1=Nc1ccc(Br)cc1 | i | ? | 16.4µM* | ?
CN(C)S(=O)(=O)N1CCN(CC(=O)Nc2cc(Cl)ccc2Cl)CC1 | i | 18.4µM* | 11.0% | 4.2%
CCOC(=O)C1=C(c2ccccc2)NC(=S)NC1c1cccc([N+](=O)[O-])c1 (stereo unspecified) | i | 14.6µM* | 7.9% | 0.9%
Cc1ccc(/C=C2/NC(=O)N(Cc3ccccc3)C2=O)s1 | i | i | -3.2% | -1.9%
COC(=O)c1ccccc1NC(=O)NCc1ccc2c(c1)CCN2C(=O)c1ccccc1 | i | i | . | .
CCOC(=O)N1CCN(c2c(NCc3cccs3)c(=O)c2=O)CC1 | 6.51µM* | i | ? | ?
COc1ccc2ccccc2c1C1NC(=O)c2ccccc2N1 (stereo unspecified) | 2.31µM* | 5.8µM* | 5.17µM* | ?
COc1ccccc1N1CCN(CCCNC(=O)c2nnc(Cc3c(F)cccc3Cl)o2)CC1 | i | ? | . | .
Nc1ccc2c(c1)Oc1ccccc1C=C2 | i | i | -5.5% | 2.9%
CCc1cc(=O)oc2c(C)c(OCC(=O)N3CCC(C(=O)O)CC3)ccc12 | i | ? | -0.9% | -4.2%
CCc1cccc2c(C(=O)CN3C(=O)NC4(CCCCC4)C3=O)c[nH]c12 | ? | ? | -26.1% | ?
Cn1cc(C(CO)Cc2ccccc2)c2ccccc21 (stereo unspecified) | i | i | 2.6% | 2.5%
Cc1cc(C)c2c(c1)-c1c(ssc1=S)C(C)(C)N2C(=O)CSc1nncn1C | 20.6µM* | 23.1µM* | ? | 18.4µM*
CCNc1ccc(C(=O)OCC)cc1NC(=O)c1cccc(N(C)C)c1 | ? | ? | 1.78µM* | ?
Cc1cc(C)cc(CC(Cc2nc3ccccc3[nH]2)c2nc3ccccc3[nH]2)c1 (stereo unspecified) | 16.4µM* | i | 18.4µM* | ?
CCOc1ccc(CNC(=O)C2CCN(S(=O)(=O)c3ccc4c(ccn4C)c3)CC2)cc1 | i | i | . | .
C1NNCC12CNNC2 | . | . | ? | 0.5%
CN1C(=O)N(CC(=O)N2CCN(S(=O)(=O)c3ccc(Cl)s3)CC2)C(=O)C12CCCCC2 | i | 14.6µM* | 1.4% | -4.8%
CC(Sc1nnc(NC2CC2)s1)C(=O)Nc1ccc(N2CCOCC2)cc1 (stereo unspecified) | i | i | -0.3% | 12.8%
CN(C)c1ccc(C(CNC(=O)Cc2ccc(Cl)cc2)N2CCOCC2)cc1 (stereo unspecified) | i | ? | . | .
CCOC(=O)N(O)c1ccc(C=Cc2ccccc2)cc1 | ? | 20.6µM* | 3.2% | 0.2%
CCOC(=O)C1CCCN(c2nc3c(S(=O)(=O)c4ccc(CC)cc4)nnn3c3ccsc23)C1 (stereo unspecified) | i | i | . | .
O=C(CN1CCN(S(=O)(=O)N2CCCCC2)CC1)Nc1ccc(Cl)c(Cl)c1 | ? | 13µM* | -20.9% | ?

Source: PubChem BioAssay (National Center for Advancing Translational Sciences (NCATS))
